The list is not random: actives were taken first. Their share in the collection is about 10%.
KB-V1 MDR tox: kills drug-selected multidrug resistant KB-V1 cells; AID 1347076; KB-V1 MDR cells viability, CellTiter-Glo, 72 h; Potency, µM (series often up to 46.1 µM), most hits filed as cytotoxic; 3.4% of 400,000 active; also: % is scaled to controls: 0 for no effect and ±100 for the full control effect; nearly all actives have a fitted effect of over 60% in size
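KB-V1, DMEM (no phenol red) + 10% FBS; cpd pin-transferred, titration series; 72 h, 37 degrees C; CellTiter-Glo, luminescence. Data normalized, curve-fit.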
VP16 counter: counter-screen for ROR gamma inhibitors: Gal4-VP16 reporter; Drosophila S2 Gal4-VP16 UAS-luciferase, luminescence, 20 h; 3.5% of 310,000 active; Potency, µM (titrated, usually from 53.6 µM), inactives show top-dose activity, negative = inhibition, actives largely listed as inhibitors;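 also: Gal4-VP16 expression switched on by copper sulfate through the metallothionein promoter; % is scaled to controls: 0 for no effect and ±100 for the full control effect; nearly all actives have a fitted effect of over 50% in size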
RORgamma inh: inhibitors of mouse ROR gamma transcriptional activity | Drosophila S2 Gal4-RORgamma UAS-luciferase reporter, 20 h | P51450 | 5.4% of 310,000 active | AID 2551 | Potency, µM (top dose mostly 53.6 µM), without a hit: at the highest dose activity change, negative = inhibition, actives largely listed as inhibitors; also: % is scaled to controls: 0 for no effect and ±100 for the full control effect; nearly all actives have a fitted effect of over 60% in size
Target sequence (P51450 whole entry, looked up, the tested form may be a part): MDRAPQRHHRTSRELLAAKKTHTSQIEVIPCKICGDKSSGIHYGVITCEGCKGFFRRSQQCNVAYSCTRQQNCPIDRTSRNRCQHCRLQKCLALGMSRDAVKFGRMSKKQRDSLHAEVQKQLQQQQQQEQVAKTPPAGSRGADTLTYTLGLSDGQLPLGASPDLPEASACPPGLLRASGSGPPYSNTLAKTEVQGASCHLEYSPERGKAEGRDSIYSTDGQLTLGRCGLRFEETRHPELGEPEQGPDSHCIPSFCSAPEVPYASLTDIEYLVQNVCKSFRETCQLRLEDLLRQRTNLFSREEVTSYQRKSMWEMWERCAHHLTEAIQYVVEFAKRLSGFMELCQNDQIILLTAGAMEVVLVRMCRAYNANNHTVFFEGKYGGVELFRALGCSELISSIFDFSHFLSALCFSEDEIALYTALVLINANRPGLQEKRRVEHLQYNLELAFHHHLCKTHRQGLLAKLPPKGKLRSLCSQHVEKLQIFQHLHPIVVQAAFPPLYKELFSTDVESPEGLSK
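A Gal4/UAS one-hybrid system in insect cells: metallothionein-promoter Gal4–ROR gamma fusion plus Photinus luciferase reporter. Copper sulfate 700 uM final, 20 hr ambient incubation, luminescent detection after 10 min with reagent.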
MCF10A rerep: induces DNA re-replication in MCF 10a normal breast cells. MCF 10A DNA re-replication, Hoechst nuclear intensity, 48 h. Potency, µM (series often up to 46.1 µM), for the others: at the top dose activity, positive = re-replication, actives largely listed as activators. 2.9% of 350,000 active; also: % of control where 0% means no effect; nearly all actives have a fitted effect of over 50% in size
KB-3-1 tox: kills parental KB-3-1 adenocarcinoma cells; KB-3-1 viability, CellTiter-Glo ATP luminescence, 72 h; Potency, µM (doses to about 46.1 µM), usual class: cytotoxic; 1.4% of 400,000 active; AID 1347075; also: % is scaled to controls: 0 for no effect and ±100 for the full control effect; nearly all actives have a fitted effect of over 60% in size
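KB-3-1 cells, DMEM (no phenol red) + 10% FBS; compound by pin transfer, 72 h, 37 °C. Readout: CellTiter-Glo luminescence after 10 min. Data normalized, curve-fitted.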
SW480 rerep: inducers of DNA re-replication in SW480 colon cancer cells | SW480 DNA re-replication, Hoechst DNA content imaging, 48 h | Potency, µM (series often up to 46.1 µM), for inactives: at the highest dose re-replication activation, actives largely listed as activators | 1.8% of 340,000 active | AID 624297; also: % of control where 0% means no effect; nearly all actives have a fitted effect of over 55% in size
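Per well, 250 cells were exposed to pinned compound for 48 hr. Nuclear DNA was visualised with Hoechst (40 min, 37 C) and total object intensity recorded by fluorescence scanning.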
The depositor's hits bear a star; i = inactive; ? = inconclusive; . = no result given; ! = not confirmed by another sample; [ ] = another dose, or the depositor's remark. Calls follow the shape of the dose curve; as a rule, active = well fitted curve in the direction sought with a large enough effect; inconclusive = small, poorly fitted or top-dose-only effect, or another doubt; inactive = no such curve, though single readings can be large; an effect the other way counts as inactive or inconclusive. Potency is read from the fitted curve at half-maximal effect.

SMILES	KB-V1 MDR tox	VP16 counter	RORgamma inh	MCF10A rerep	KB-3-1 tox	SW480 rerep
CCCOc1ccc(NC(=O)c2cc3cc(C)ccc3[nH]2)cc1	i	-9%	-10%	6%	i	?
O=C(NCCc1ccccc1)C1CCN(S(=O)(=O)N2CCC3(CC2)OCCO3)CC1	i	?	2%	2%	i	?
O=C(CCC(=O)N1Cc2ccccc2Oc2ncccc21)NCc1ccccc1Cl	i	.	.	.	i	.
CCNC(=S)N1N=C2c3ccccc3CCC2C1c1ccc(F)cc1 (configuration not stated)	21µM*	?	8.9µM*	6.5µM*	?	29%
COc1ccccc1NC(=S)NNC(=O)c1ccc(Cl)cc1Cl	i	?	13µM*	?	i	-6%
CC(C)=CCC/C(C)=C/CO/N=C1/C[C@@H](O)[C@@H](O)[C@@H]2[C@@H]3C(=O)N([C@@H](C)c4ccccc4)C(=O)[C@H]3CC[C@@H]12	.	15%[10 µM]	-4%[10 µM]	.	.	.
COc1cc(OC)cc(C(=O)OC/C(O)=C(\C#N)c2nc3ccccc3[nH]2)c1	i	18µM*	6.3µM*	21µM*	i	?
O=C(CN1C(=O)C2(SCC(=O)N2c2ccccc2)c2ccccc21)Nc1ccccc1C(F)(F)F (configuration not stated)	i	.	.	.	i	.
Cc1ccccc1CN1C(=O)c2ccccc2S(=O)c2ccc(C(=O)NCc3ccco3)cc21 (configuration not stated)	i	.	.	.	i	.
O=C(Nc1nc2ccccc2n1CCN1CCOCC1)c1cn(-c2ccccc2)nc1-c1ccccc1	?	1.1µM*	0.63µM*	?	?	?
CCC(C)Nc1nc(SC(C(C)=O)C(C)=O)nc(N(C)C)n1 (configuration not stated)	i	?	13µM*	-1%	i	0%
O=C(Nc1ccc(OCc2ccccc2)cc1)Nc1nnc([C@@H]2C[C@H](O)[C@@H](CO)O2)s1	i	.	.	.	i	.
O=C(Nc1nncs1)c1cc2c(s1)CCC2	?	-17%	?	-4%	i	-1%
Cc1csc(SC(C)c2nc3scc(-c4ccccc4)c3c(=O)[nH]2)n1 (configuration not stated)	9.2µM*	-3%	-2%	?	?	-29%
CC(=O)OCC(CO)OC(C)=O (stereo not drawn) (tested in a mixture with another compound)	.	-2%	9%	.	.	.
O=C(COc1ccc([N+](=O)[O-])cc1)Nc1ccc2c(c1)nc1n2CCOC1	i	0%	-12%	23µM*	?	?
CC(=O)c1c(C)[nH]c(C(=O)Nc2ccc(S(=O)(=O)N(C)C)cc2)c1C	i	1%	0.22µM*	-7%	i	-73%
Cc1ccc(C(=O)c2c(N)c(C(=O)Nc3cccc(C(F)(F)F)c3)c3ccccn23)cc1	i	.	.	.	i	.
COc1ccc(OC)c(NC(=O)C2(C)CCN2C(=O)C2(c3ccc(Cl)cc3)CCC2)c1 (configuration not stated)	i	.	.	.	i	.
O=C(NC(=S)N1CCN(c2ccccn2)CC1)c1ccccc1	?	4.5µM*	2.2µM*	-2%	i	?
O=C(NNC(=S)NC1CCCCC1)c1sc2ccccc2c1Cl	18µM*	13µM*	2.8µM*	?	i	.
Cc1cccc(/C=N/n2c(-c3cc(-c4ccccc4)n[nH]3)n[nH]c2=S)c1	i	?	7.9µM*	?	?	-5%
Nc1sc(Cc2ccccc2)cc1C(=O)c1c(-c2ccccc2)[nH]c2ccccc12	13µM*	.	.	.	5.8µM*	.
CC(/C=N/NC(=O)c1cc(-c2ccc(C)o2)[nH]n1)=C\c1ccccc1	i	?	?	23µM*	i	18µM*
O=C1c2ccccc2-c2nc3ccccc3nc21	i	-5%	-6%	17%	i	-11%
SMILES	KB-V1 MDR tox	VP16 counter	RORgamma inh	MCF10A rerep	KB-3-1 tox	SW480 rerep
COc1ccc(S(=O)(=O)c2c(SC)nn(CC(=O)Nc3cccc(C)c3C)c2N)cc1	i	.	.	.	i	.
Cc1nc2cnc(N(C)C)nc2n(C)c1=O	.	-9%	18%	.	.	.
O=C(NC(=S)Nc1cccc([N+](=O)[O-])c1)C1CCCCC1	?	?	10µM*	0%	i	20%
COc1ccc(Cl)c(Cn2c(NCCN)nc3c2c(=O)n(C)c(=O)n3C)c1	i	.	.	.	i	.
C=CCOC(=O)C1=C(C)NC(SC)=C(C#N)C1c1cccs1 (configuration not stated)	6.5µM*	-5%	-23%	?	12µM*	?
COc1ccc(C)cc1NC(=O)N(C(C)C)C1CCN(C(C)=O)CC1	i	.	.	.	i	.
Cc1ccc(NC(=O)CN2CCSc3ccc(S(=O)(=O)N4CCCC4)cc32)cc1	12µM*	.	.	.	i	.
COc1ccc2nc3c(cc2c1)c(NC(=O)c1cccs1)nn3CC(C)C	?	-11%	23%	?	?	16%
CCOc1cc(C)c(S(=O)(=O)Nc2ccc3cn[nH]c3c2)cc1C	?	-16%	11%	-2%	21µM*	-1%
O=C(c1c2c(nc3ccccc13)C(=O)N(C1CCCCC1)C2)N1CCN(c2ccc(F)cc2)CC1	i	.	.	.	i	.
CCOc1ccc(N/C=C/C(=O)c2ccc(C)cc2)c([N+](=O)[O-])c1	i	?	2µM*	0%	i	-3%
C/C(=N\NC(=S)NCc1ccccc1)c1ccc(Br)cc1	i	0.5µM*	0.28µM*	?	i	-2%
O=C(COc1ccc2ccccc2c1)Nc1ccc2c3c(cccc13)CC2	i	?	-29%	21µM*	i	-9%
O=C(Nc1ccccc1)c1cc(C2CCCCN2C(=O)OCCF)on1 (configuration not stated)	i	.	.	.	i	.
COc1ccc(C(=O)NC(=S)Nc2ccc(N3CCOCC3)c(Cl)c2)cc1[N+](=O)[O-]	i	?	?	-2%	i	0%
COC(=O)c1c(NC(=O)Cc2coc3cc(C)ccc23)sc2c1CCCC2	i	.	.	.	i	.
C=CCn1c(SCC(N)=O)nnc1-c1cccc(Br)c1	i	-7%	-3%	1%	i	-4%
Cc1cccc(C)c1-n1c(SCC(=O)N2CC(=O)Nc3ccccc32)nc2ccccc2c1=O	18µM*	14%	10%	9%	?	.
CN(C)c1ccc(C#Cc2ccc3cc(CCO)oc(=O)c3c2)cc1	i	.	.	12µM*	i	?
CCC(=O)N1CCN(c2ccc(NC(=S)NC(=O)c3ccc(OC)c([N+](=O)[O-])c3)cc2)CC1	i	5µM*	7.1µM*	-1%[9.22 µM]	i	6%
CCc1ccccc1NC(=O)CNC(=O)c1cc(C2CC2)nn1-c1ccccc1	i	.	.	?	i	-10%
